Results on seven compounds are retold here after PubChem BioAssay.

Results filed as inconclusive are left out. Activity calls are given as the source filed them. Cut-off read from the data, not from the text of the source, unless noted: active = percent of DMSO control GFP below about 86%; inactive = the rest, inconclusive results apart.

A short description of experiment [1]: rapamycin-like changes in RPL19A-GFP expression – cell-based, S. cerevisiae, multiplex flow cytometry, primary screen (AID 1862).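 Note: lower values mimic rapamycin by blocking the RPL19A rise seen in DMSO cells.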 The conditions noted are these: S. cerevisiae RPL19A-GFP strain, flow cytometry fluorescence, 3 h; at 10 µM; stronger effect = lower value. On the technique in general: Flow cytometry measures light scatter and fluorescence of single cells or particles in a stream.

Experiment [2] can be described thus: TOR pathway GLN3 branch reporter MEP2-GFP changes – S. cerevisiae, multiplex flow cytometry, primary screen (AID 1867;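 active = GFP response, as percent of the DMSO control, above the screen-wide mean plus 3 SD, about 139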;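 note: median GFP channel fluorescence of barcode-gated MEP2-GFP cells measured by flow cytometry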). Conditions: S. cerevisiae MEP2-GFP strain, 3 h, at 10 µM, stronger effect = higher value, 100% means same as DMSO wells.
Experiment [3] can be described thus: TOR pathway RTG branch CIT2 reporter changes – S. cerevisiae, GFP fusion, multiplex flow cytometry, primary screen (AID 1870;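 active = percent response above a set limit, the screen-wide mean plus 3 SD, cut at about 130% in these data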;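 note: barcoded CIT2-GFP strain pooled with four other GFP strains with rapamycin as positive control; median GFP fluorescence per well over plate mean of DMSO wells so 100% = DMSO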). The conditions noted are these: S. cerevisiae CIT2-GFP expression, 3 h, at 10 µM, stronger effect = higher value.
Experiment [4] in a line: TOR pathway LAP4-GFP level changes – S. cerevisiae, multiplex flow cytometry, primary screen (AID 1873;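 active = GFP signal, as percent of the solvent control, above the screen mean plus 3 SD, about 149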). Conditions: S. cerevisiae LAP4-GFP expression, 3 h, at 10 µM, stronger effect = higher value.
Experiment [5] can be described thus: yeast AGP1-GFP level changes, GLN3 branch – cell-based, multiplex flow cytometry, S. cerevisiae, primary screen (AID 1887;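 active = GFP signal above the screen-wide mean plus 3 SD, that is over about 124.5% of the solvent control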;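 note: AGP1-GFP fusion strain of S. cerevisiae within a five-strain barcoded multiplex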). The conditions noted are these: 3 h, at 10 µM, stronger effect = higher value.
A short description of experiment [6]: reduced mouse 2C T cell binding to pMHC/ICAM-1 vesicles – MLPCN validation set, flow cytometry, LFA-1/ICAM-1 modulator project, pilot screen (AID 2523;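 active = response below a set limit, under 55% cells CD8-positive and vesicle-bound, and CD8 cells' 90th-percentile brightness under 279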;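 for vesicle binding response: mean PE anti-B7-1 fluorescence of CD8+ cells relative to row control; 100% = QL9-loaded vesicles with DMSO vehicle in the same plate row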). Conditions: 2C mouse CD8+ T cells, at 7 µM, stronger effect = lower value; double positive events: measured here: CD8+/vesicle+ event percentage.
The target of experiment [7] is Integrin beta-1 (Homo sapiens) + Integrin alpha-4 (Homo sapiens) (UniProt P13612+P05556). Put plainly: alpha4beta1 integrin LIBS antibody binding reduction – U937 cells, HUTS-21 mAb, flow cytometry, validation set, VLA-4 allosteric modulator project, pilot screen (AID 2674;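 active = inhibition above 50%, about 3 SD of the validation set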;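 note: antibody binding induced by the VLA-4 ligand LDV present at three times its Kd; 0% = LDV ligand with antibody and no compound and 100% = antibody without LDV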). Conditions: HUTS-21 LIBS mAb binding, at 6.7 µM, stronger effect = higher value, binding induced by LDV ligand.

The nature of experiment [8]: calorie-restriction mimetic ROS inhibitors, yeast – validation compound set, pilot screen (AID 2706;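 active = superoxide response below 65% of plate, a cut near 3 SD across the whole screen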;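 note: yeast exposed to compound for one week at 30 degrees C before staining; 100% = mean of all compound wells on the same plate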). The conditions noted are these: S. cerevisiae aging, superoxide DHE fluorescence; at 10 µM; stronger effect = lower value.
For experiment [9], the target named is Beta-adrenergic receptor kinase 1 (Homo sapiens) (UniProt P25098). Briefly: GRK2 binders displacing RNA aptamer, biochemical, validation, human GRK2, bead flow cytometry (AID 488806;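 active = aptamer binding inhibition above 30%, about 3 SD of noise from non-fluorescent compounds; inactive = inhibition at or below 30%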). Conditions: bead-bound GRK2, FAM-aptamer displacement, at 10 µM, stronger effect = higher value.
The target in experiment [10] is Beta-2 adrenergic receptor (Homo sapiens) (UniProt P07550). Put plainly: agonist-induced loss of surface beta2AR – cell-based, FAP fluorogen, flow cytometry, validation set, pilot screen (AID 504459;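 active = percent response above 42, roughly 3 SD of non-fluorescent test compounds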;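 note: agonist-driven loss of surface beta2AR via internalization measured by FAP dye flow cytometry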). The conditions noted are these: Am2.2-beta2AR cells, at 10 µM, stronger effect = higher value.
Experiment [11] addresses AP-2 complex subunit beta (Homo sapiens) (UniProt P63010). Briefly: beta-arrestin/AP2 interaction blockers – biochemical, validation set, GST-AP2 beads, flow cytometry, pilot screen (AID 504541;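 active = inhibition above 54%, about 3 SD of non-fluorescent compounds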;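 note: AP2 carries R879A mutation and is captured from E. coli lysate; bead-bound FITC arrestin peptide fluorescence measuring arrestin peptide binding to AP2; 0% = DMSO wells and 100% = excess unlabeled arrestin peptide control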). The conditions noted are these: FITC arrestin peptide, at 10 µM, stronger effect = higher value, AP2 beta2 appendage fragment, R879A mutant.
The nature of experiment [12]: cytosolic pH regulators acting via V-ATPase – S. cerevisiae, pHLuorin, HTS validation (AID 504600; in the data active = response above about 15%;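 note: plate controls were DMSO for no effect and reference compound for full effect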). Conditions: V-ATPase proton transport, at 10 µM, stronger effect = higher value.
Experiment [13] has as its system anti-desmoglein-3 scFv antibody binding to human DSG3. Briefly: blockers of pathogenic pemphigus antibody–desmoglein-3 binding – biochemical, validation compound set, bead-based, flow cytometry, pilot screen (AID 588368;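 active = binding below the plate cutoff, the plate median minus 3 SD, with a reading above zero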;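 note: signal is the median channel fluorescence of bead-bound GFP antibody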). The conditions noted are these: Protein G beads, DSG3-Fc, scFv-GFP binding, at 10 µM, stronger effect = lower value.
A short description of experiment [14]: Nile Red efflux blockade in pump-expressing yeast – validation compound set, multiplex, phenotypic, pilot screen (AID 588506;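 active = efflux inhibition above 0.42, the validation set average plus 4 SD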;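 note: Nile Red retained in cells so higher fluorescence means more efflux inhibition; 0 = negative control wells and 1 = enniatin B 25 µM full block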). The conditions noted are these: S. cerevisiae pump-expressing triplex, Nile Red efflux flow cytometry; at 10 µM; stronger effect = higher value; the pumps come from Candida albicans.
Experiment [15] addresses ATP-binding cassette sub-family B member 6 (Homo sapiens) (UniProt Q9NP58). Briefly: blockers of ABCB6-driven porphyrin uptake – K562-ABCB6 cells, flow cytometry, validation set, pilot screen (AID 588550;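 active = inhibition above the screen-wide mean plus 3 SD, about 51%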;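 note: 0% = DMSO wells and 100% = benzethonium chloride 70 µM positive control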). The conditions noted are these: K562-ABCB6 porphyrin accumulation, 1 h, at 10 µM, stronger effect = higher value.
Experiment [16] can be described thus: AML differentiation inducers, ER-HoxA9 marrow cells – cell-based, GFP/MAC1 double positive, flow cytometry, validation set, primary screen (AID 588685;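 active = differentiation response of at least 50%, scaled between solvent and reference control, from cells with both markers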;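 note: compound exposure lasts four days before antibody staining and flow analysis; 0% = DMSO wells and 100% = 5 µM fulvestrant positive control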). The conditions noted are these: stronger effect = higher value, normalized: vehicle 0, fulvestrant 100.

In general, inhibition refers to the drop in the measured response relative to a control, in per cent.

Beta-adrenergic receptor kinase 1 (Homo sapiens), sequence (P25098 whole entry, looked up): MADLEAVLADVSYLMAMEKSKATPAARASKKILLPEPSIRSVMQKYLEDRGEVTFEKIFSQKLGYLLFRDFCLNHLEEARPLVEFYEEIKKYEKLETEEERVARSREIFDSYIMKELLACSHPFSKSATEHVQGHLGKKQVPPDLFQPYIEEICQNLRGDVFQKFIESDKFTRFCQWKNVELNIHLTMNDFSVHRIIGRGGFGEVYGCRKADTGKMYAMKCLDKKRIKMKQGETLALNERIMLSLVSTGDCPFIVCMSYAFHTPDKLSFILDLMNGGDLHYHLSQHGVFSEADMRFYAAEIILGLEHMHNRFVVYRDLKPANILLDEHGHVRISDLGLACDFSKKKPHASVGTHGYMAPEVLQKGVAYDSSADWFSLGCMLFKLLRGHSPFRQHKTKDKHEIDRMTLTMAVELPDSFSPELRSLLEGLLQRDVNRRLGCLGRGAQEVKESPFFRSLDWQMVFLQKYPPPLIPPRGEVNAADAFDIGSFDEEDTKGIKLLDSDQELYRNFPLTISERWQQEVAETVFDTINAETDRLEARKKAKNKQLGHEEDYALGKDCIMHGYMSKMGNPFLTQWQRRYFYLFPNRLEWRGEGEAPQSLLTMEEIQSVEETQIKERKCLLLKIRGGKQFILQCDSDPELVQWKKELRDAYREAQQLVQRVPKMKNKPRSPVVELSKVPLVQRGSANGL
ATP-binding cassette sub-family B member 6 (Homo sapiens), sequence (Q9NP58 whole entry, looked up): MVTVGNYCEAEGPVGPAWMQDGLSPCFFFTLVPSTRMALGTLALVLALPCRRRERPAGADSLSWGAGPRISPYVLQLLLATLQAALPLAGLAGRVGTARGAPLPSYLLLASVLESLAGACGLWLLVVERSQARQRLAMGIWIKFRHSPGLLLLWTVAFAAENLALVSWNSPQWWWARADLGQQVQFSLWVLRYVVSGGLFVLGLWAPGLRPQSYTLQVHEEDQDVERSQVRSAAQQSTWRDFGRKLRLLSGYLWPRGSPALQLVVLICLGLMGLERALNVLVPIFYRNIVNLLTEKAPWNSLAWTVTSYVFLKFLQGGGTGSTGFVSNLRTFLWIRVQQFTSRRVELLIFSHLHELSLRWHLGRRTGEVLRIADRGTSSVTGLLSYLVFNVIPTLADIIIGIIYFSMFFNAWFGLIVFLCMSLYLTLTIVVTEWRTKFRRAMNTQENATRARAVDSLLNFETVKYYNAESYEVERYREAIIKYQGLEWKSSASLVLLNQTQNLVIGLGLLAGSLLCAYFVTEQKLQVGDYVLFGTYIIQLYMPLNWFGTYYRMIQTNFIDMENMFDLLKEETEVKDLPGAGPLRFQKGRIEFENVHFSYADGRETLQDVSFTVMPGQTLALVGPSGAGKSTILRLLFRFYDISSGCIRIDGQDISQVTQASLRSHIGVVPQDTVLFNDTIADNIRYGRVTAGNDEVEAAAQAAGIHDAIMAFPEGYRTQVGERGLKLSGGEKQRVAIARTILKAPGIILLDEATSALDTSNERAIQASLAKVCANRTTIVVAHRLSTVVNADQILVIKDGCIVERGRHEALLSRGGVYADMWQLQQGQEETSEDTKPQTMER
Integrin beta-1 (Homo sapiens) + Integrin alpha-4 (Homo sapiens), sequence (P05556 whole entry, looked up): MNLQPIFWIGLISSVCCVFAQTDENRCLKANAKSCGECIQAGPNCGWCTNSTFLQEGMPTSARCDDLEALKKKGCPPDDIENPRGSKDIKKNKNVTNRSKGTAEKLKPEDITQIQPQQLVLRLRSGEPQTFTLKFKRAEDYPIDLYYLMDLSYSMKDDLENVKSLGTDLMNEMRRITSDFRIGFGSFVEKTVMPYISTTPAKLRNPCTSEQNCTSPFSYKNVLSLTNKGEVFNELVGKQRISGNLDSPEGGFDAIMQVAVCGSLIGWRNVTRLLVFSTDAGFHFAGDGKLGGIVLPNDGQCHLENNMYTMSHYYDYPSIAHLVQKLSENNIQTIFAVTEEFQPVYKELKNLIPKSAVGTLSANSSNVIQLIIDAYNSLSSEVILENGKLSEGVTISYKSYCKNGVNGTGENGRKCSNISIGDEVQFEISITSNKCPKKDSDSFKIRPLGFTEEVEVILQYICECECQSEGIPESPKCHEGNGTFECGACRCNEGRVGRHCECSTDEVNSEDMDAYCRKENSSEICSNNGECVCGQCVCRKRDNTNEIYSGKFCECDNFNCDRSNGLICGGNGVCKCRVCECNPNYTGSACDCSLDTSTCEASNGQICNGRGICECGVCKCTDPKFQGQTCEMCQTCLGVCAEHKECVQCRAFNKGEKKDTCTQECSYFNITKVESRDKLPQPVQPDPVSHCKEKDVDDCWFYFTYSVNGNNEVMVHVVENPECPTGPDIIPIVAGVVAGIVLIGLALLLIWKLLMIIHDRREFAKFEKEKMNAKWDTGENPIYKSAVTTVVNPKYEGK
Integrin beta-1 (Homo sapiens) + Integrin alpha-4 (Homo sapiens), sequence (P13612 whole entry, looked up): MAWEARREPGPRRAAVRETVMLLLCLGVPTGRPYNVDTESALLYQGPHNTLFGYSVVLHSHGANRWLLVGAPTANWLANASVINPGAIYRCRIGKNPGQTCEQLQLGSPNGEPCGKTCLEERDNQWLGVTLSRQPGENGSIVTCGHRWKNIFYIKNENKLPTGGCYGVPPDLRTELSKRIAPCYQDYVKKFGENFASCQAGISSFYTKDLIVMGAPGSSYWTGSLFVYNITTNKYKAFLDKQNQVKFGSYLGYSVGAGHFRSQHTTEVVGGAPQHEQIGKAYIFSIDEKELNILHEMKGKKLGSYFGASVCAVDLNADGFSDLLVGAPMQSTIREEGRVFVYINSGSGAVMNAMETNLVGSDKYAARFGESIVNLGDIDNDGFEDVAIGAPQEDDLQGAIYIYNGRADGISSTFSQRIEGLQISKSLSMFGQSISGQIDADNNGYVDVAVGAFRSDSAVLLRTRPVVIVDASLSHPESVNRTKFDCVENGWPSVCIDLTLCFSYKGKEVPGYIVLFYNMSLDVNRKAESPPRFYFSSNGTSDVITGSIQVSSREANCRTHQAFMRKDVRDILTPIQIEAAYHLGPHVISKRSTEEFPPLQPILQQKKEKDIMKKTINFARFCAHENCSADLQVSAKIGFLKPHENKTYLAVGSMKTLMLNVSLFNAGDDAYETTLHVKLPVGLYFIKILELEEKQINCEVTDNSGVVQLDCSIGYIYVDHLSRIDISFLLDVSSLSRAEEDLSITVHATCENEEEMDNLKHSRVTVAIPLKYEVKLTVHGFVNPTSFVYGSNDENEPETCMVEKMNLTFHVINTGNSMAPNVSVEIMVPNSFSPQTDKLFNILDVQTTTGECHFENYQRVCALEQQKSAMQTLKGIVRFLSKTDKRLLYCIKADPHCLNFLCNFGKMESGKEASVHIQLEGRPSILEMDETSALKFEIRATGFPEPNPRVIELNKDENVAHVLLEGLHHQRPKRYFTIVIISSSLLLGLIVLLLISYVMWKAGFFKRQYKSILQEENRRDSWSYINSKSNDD
Beta-2 adrenergic receptor (Homo sapiens), sequence (P07550 whole entry, looked up): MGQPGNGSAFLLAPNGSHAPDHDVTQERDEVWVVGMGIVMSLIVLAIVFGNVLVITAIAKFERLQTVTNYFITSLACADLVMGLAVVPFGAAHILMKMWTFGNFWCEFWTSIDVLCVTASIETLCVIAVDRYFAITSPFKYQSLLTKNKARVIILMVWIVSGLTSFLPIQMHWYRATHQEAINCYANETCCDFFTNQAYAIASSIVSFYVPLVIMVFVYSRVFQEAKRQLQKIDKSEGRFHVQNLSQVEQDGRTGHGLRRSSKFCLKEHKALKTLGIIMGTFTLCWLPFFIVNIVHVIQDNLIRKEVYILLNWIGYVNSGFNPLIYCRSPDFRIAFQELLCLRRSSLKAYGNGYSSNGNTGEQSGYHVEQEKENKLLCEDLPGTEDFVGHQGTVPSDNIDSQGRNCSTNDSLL
AP-2 complex subunit beta (Homo sapiens), sequence (P63010 whole entry, looked up, the tested form may be a part, one chain of several): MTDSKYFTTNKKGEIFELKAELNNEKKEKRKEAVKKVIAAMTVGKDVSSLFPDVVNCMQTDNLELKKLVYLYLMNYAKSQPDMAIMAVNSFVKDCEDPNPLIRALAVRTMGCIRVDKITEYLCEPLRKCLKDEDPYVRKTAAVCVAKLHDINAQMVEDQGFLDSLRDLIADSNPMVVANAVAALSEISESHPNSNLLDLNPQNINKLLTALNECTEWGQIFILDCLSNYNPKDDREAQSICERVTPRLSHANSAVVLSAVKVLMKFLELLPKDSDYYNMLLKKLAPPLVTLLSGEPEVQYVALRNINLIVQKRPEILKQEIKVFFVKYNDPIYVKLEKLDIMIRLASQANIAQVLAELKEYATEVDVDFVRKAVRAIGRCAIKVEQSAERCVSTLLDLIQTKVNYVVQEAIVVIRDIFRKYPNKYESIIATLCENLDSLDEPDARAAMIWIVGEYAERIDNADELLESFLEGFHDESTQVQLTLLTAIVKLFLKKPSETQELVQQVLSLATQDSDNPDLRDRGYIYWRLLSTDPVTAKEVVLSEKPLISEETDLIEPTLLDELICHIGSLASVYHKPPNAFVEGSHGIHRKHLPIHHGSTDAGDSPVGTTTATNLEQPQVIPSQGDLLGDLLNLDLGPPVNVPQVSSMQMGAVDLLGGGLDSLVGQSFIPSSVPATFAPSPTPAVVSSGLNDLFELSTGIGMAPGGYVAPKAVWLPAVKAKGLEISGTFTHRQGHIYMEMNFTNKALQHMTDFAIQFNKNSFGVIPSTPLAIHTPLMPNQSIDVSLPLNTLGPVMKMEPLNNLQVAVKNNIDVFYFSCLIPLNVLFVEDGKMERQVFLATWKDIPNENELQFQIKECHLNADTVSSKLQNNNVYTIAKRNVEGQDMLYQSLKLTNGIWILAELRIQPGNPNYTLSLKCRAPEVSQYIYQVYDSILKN

On to `CC(=O)CC(c1ccc([N+](=O)[O-])cc1)c1c(O)c2ccccc2oc1=O` (centres undefined), for which the percent of DMSO control GFP in experiment [1] is 107% (inactive). The GFP response vs DMSO is 105% (inactive) in [2] and 118% (inactive) in experiment [4]. Also, the percent response of DMSO control in experiment [3] was 105% (inactive). In addition, the GFP response, % of DMSO in experiment [5] was 114% (inactive). For the same compound, the double positive events in experiment [6] worked out at 60.4%. In addition, the vesicle binding response in experiment [6] is 115% (inactive). In addition, the inhibition is -5.11% (inactive) in [7], 1.39% (inactive) in [11] and 2% (inactive) in [15]. Further, in experiment [8], the superoxide response (% of plate) is 105% (inactive). Further, in experiment [9], the aptamer binding inhibition is -1% (inactive). Besides, the response was -6.11% (inactive) in experiment [10] and 1.39% (inactive) in experiment [12]. The binding (% of control) in [13] was 99% (inactive). Also, the efflux inhibition (fraction of control) in experiment [14] was 0.4 (inactive). In experiment [16], the differentiation response is -11.9% (inactive).
Regarding `CC(C)CC(NC(=O)CNC(=O)C1O[C@@H]2OC(C)(C)O[C@@H]2[C@H]2OC(C)(C)O[C@@H]12)C(=O)O` (some centres undefined), in experiment [1], the percent of DMSO control GFP was 101% (inactive). Also, the GFP response vs DMSO in experiment [2] is 104% (inactive); in experiment [4] it was 99.9% (inactive). Also, the percent response of DMSO control in experiment [3] is 102% (inactive). Further, the GFP response, % of DMSO in experiment [5] is 102% (inactive). Also, the double positive events in experiment [6] came to 62.4%. In addition, the vesicle binding response in experiment [6] is 214% (inactive). Also, the inhibition was -46.1% (inactive) in experiment [7], 9.78% (inactive) in experiment [11] and -3% (inactive) in [15]. The superoxide response (% of plate) in [8] is 97.8% (inactive). In addition, the aptamer binding inhibition in [9] was -1% (inactive). Moreover, the response is -1.33% (inactive) in experiment [10] and -1.96% (inactive) in [12]. Further, the binding (% of control) in [13] is 96.9% (inactive). In addition, in experiment [14], the efflux inhibition (fraction of control) is -0.04 (inactive). For the same compound, in [16], the differentiation response was 12.9% (inactive).
Take `COc1ccc(NS(=O)(=O)c2ccc(N)cc2)nn1`: the percent of DMSO control GFP in [1] was 97.3% (inactive). Moreover, the results for the GFP response vs DMSO in experiment [2] and in [4] were 104% (inactive) and 120% (inactive), respectively. The percent response of DMSO control in experiment [3] is 92.9% (inactive). Further, the GFP response, % of DMSO in experiment [5] was 102% (inactive). The double positive events in experiment [6] is 56.9%. In experiment [6], the vesicle binding response was 162% (inactive). Further, the inhibition in experiment [7] is 5.03% (inactive); in experiment [11], 4.72% (inactive); in experiment [15], 2% (inactive). Besides, in experiment [8], the superoxide response (% of plate) was 91.9% (inactive). Further, in experiment [9], the aptamer binding inhibition was 6% (inactive). Also, the response in experiment [10] was -5.23% (inactive); in experiment [12], 3.89% (inactive). Further, the binding (% of control) in experiment [13] is 102% (inactive). Moreover, in [14], the efflux inhibition (fraction of control) was -0.17 (inactive). For the same compound, the differentiation response in experiment [16] is -12% (inactive).
Turning to `COc1ccc(C(=O)N2c3cc4c(cc3C(C)=CC2(C)C)OCO4)cc1`, the percent of DMSO control GFP in experiment [1] is 97.8% (inactive). Further, the GFP response vs DMSO is 103% (inactive) in experiment [2] and 116% (inactive) in experiment [4]. Moreover, in experiment [3], the percent response of DMSO control was 98.9% (inactive). For the same compound, the GFP response, % of DMSO in experiment [5] is 93.4% (inactive). This compound also came in with a double positive events in experiment [6] of 56.6%. Besides, in [6], the vesicle binding response is 40.1% (inactive). In addition, the inhibition in experiment [7] was -2.53% (inactive); in experiment [11], -10.4% (inactive); in [15], 10% (inactive). Also, the superoxide response (% of plate) in experiment [8] was 98.5% (inactive). Moreover, the aptamer binding inhibition in [9] was 5% (inactive). In addition, the response in experiment [10] is 4.24% (inactive); in [12], -0.49% (inactive). Further, the binding (% of control) in experiment [13] is 96.1% (inactive). Besides, in experiment [14], the efflux inhibition (fraction of control) was -0.04 (inactive). Moreover, in [16], the differentiation response was -1.71% (inactive).
Take `O=C1Cc2ccccc2C(c2ccccc2)N1` (centres undefined): in [1], the percent of DMSO control GFP is 98.8% (inactive). For the same compound, the GFP response vs DMSO is 108% (inactive) in [2] and 90.1% (inactive) in experiment [4]. The percent response of DMSO control in [3] is 101% (inactive). The GFP response, % of DMSO in experiment [5] is 102% (inactive). In experiment [6], this compound showed a double positive events of 64.9%. Also, the vesicle binding response in [6] is 449% (inactive). Further, the inhibition in experiment [7] is -19.1% (inactive); in experiment [11] it was 56.3% (active); in experiment [15] it was 9% (inactive). Besides, the superoxide response (% of plate) in experiment [8] was 112% (inactive). Also, the aptamer binding inhibition in experiment [9] is -3% (inactive). Moreover, the response is -4.45% (inactive) in experiment [10] and -7.51% (inactive) in experiment [12]. Moreover, the binding (% of control) in experiment [13] was 95.9% (inactive). In addition, in experiment [14], the efflux inhibition (fraction of control) was 0.11 (inactive). Besides, the differentiation response in [16] is 53% (active).
For `O=C(NCCc1ccccc1)C1CCN(C2CCN(Cc3ccco3)CC2)CC1`, the percent of DMSO control GFP in experiment [1] was 98.6% (inactive). Moreover, the GFP response vs DMSO in experiment [2] was 105% (inactive); in experiment [4] it was 118% (inactive). In experiment [3], the percent response of DMSO control is 101% (inactive). The GFP response, % of DMSO in experiment [5] is 120% (inactive). In experiment [6], this compound yielded a double positive events of 58.9%. Moreover, the vesicle binding response in experiment [6] is 159% (inactive). The inhibition was -9.63% (inactive) in experiment [7], -2.11% (inactive) in experiment [11] and 6% (inactive) in [15]. In addition, the superoxide response (% of plate) in experiment [8] is 92.6% (inactive). Also, the aptamer binding inhibition in experiment [9] is -13% (inactive). The response is -41.8% (inactive) in [10] and -0.87% (inactive) in experiment [12]. The binding (% of control) in experiment [13] is 126% (inactive). For the same compound, the efflux inhibition (fraction of control) in [14] is -0.04 (inactive). Besides, the differentiation response in experiment [16] was -5.97% (inactive).
Take `CC(=O)Nc1ccccc1C(=O)C(=O)Nc1ccccc1`: the percent of DMSO control GFP in experiment [1] was 99.1% (inactive). For the same compound, the GFP response vs DMSO in experiment [2] is 99.6% (inactive); in experiment [4], 114% (inactive). For the same compound, the percent response of DMSO control in experiment [3] is 99.6% (inactive). Besides, the GFP response, % of DMSO in experiment [5] was 97.5% (inactive). In [6], the double positive events came out at 60.9%. In addition, in experiment [6], the vesicle binding response was 83.6% (inactive). The values for the inhibition in experiment [7], in experiment [11] and in [15] were 6.4% (inactive), 35.2% (inactive) and 2% (inactive), respectively. The superoxide response (% of plate) in experiment [8] was 102% (inactive). In experiment [9], the aptamer binding inhibition was 1% (inactive). Also, the response in [10] was -12.9% (inactive); in experiment [12] it was -3.86% (inactive). Besides, in experiment [13], the binding (% of control) was 95.3% (inactive). Moreover, the efflux inhibition (fraction of control) in [14] was -0.35 (inactive). Moreover, the differentiation response in experiment [16] is 29.6% (inactive).
